Experimental data from PMC7862700, “An all-to-all approach to the identification of sequence-specific readers for epigenetic DNA modifications on cytosine”.

Tests used:
Test in all cases: DAPPL (digital affinity profiling via proximity ligation, sequencing); 10 mM Tris-HCl pH 7.5, 50 mM NaCl, 1 mM DTT, 4% glycerol, room temperature, 30 min; GST-TFs on glutathione beads, 16-mer random dsDNA library, 0.1% formaldehyde crosslink after washing; high values mean tight binding
FEV = biological target: T1, FEV (Homo sapiens, UniProt Q99581 1-238); details: protein: recombinant; tags: N-terminal GST; dsDNA, one strand shown
T1 sequence: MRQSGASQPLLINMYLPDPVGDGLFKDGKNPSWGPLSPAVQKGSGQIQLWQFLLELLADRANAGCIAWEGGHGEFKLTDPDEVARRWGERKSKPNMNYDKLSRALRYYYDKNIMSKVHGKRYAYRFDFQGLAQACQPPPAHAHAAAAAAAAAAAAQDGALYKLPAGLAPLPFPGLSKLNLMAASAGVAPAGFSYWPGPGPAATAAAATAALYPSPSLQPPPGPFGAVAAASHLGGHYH
Summary of the method: (§1)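 Sequencing on an Illumina NextSeq500 followed washing, crosslinking with 0.1% formaldehyde, proximity ligation (BsaI/T4 ligase, 1 h, 37 °C) and PCR amplification of pools that had been incubated for 30 min at room temperature with 200 nmole of a random double-stranded 16-mer DNA library in Tris/NaCl/DTT/glycerol buffer. Each pool held DNA-barcoded human transcription factors, expressed in yeast as GST fusions and captured on glutathione beads, plus a tag-only sample. Binding signal is a hexamer's read frequency for a factor divided by its frequency in the tag-only sample.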

ETV5 = ETV5 (Homo sapiens, UniProt P41161 1-510); details: protein: recombinant; tags: N-terminal GST; dsDNA, one strand shown
Summary of the method: as §1

HSF1 = HSF1 (Homo sapiens, UniProt Q00613 1-529); details: protein: recombinant; tags: N-terminal GST; chain copies: 3; dsDNA, one strand shown
Summary of the method: as §1

SPIC = biological target: T2, SPIC (Homo sapiens, UniProt Q8N5J4 1-248); details: protein: recombinant; tags: N-terminal GST; dsDNA, one strand shown
T2 sequence: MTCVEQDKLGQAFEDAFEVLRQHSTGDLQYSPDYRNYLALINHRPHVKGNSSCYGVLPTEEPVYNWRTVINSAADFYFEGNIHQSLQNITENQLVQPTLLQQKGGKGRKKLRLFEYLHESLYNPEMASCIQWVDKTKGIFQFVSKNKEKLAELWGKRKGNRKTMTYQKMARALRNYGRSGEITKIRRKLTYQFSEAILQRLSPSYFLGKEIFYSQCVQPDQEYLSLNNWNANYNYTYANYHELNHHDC
Summary of the method: as §1

ELF4 = ELF4 (Homo sapiens, UniProt Q99607 1-663); details: protein: recombinant; tags: N-terminal GST; dsDNA, one strand shown
Summary of the method: as §1

ELK4 = biological target: T3, ELK4 (Homo sapiens, UniProt P28324-2 1-405); details: protein: recombinant; tags: N-terminal GST; dsDNA, one strand shown
T3 sequence: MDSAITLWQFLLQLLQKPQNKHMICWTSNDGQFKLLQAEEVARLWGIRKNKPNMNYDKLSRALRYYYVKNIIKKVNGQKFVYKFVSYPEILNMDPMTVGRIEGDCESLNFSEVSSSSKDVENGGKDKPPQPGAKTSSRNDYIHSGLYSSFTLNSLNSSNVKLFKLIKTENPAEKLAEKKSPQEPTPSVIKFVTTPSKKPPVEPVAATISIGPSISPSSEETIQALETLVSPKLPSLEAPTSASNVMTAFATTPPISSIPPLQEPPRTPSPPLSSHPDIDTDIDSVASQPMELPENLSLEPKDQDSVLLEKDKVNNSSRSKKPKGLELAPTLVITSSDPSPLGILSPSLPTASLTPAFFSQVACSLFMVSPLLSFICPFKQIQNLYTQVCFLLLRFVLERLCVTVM
Summary of the method: as §1

ETV2 = biological target: T4, ETV2 (Homo sapiens, UniProt O00321 1-342); details: protein: recombinant; tags: N-terminal GST; dsDNA, one strand shown
T4 sequence: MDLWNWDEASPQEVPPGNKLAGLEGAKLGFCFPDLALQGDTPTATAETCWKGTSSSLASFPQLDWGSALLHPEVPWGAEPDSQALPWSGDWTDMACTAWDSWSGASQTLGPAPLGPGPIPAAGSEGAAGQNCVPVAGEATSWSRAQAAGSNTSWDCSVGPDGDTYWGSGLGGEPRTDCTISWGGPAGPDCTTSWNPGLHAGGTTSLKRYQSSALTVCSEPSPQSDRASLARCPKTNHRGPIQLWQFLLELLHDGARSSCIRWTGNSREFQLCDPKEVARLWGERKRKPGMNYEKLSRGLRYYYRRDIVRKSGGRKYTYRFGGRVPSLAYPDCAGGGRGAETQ
Summary of the method: as §1

ELF3 = biological target: T5, ELF3 (Homo sapiens, UniProt P78545 1-371); details: protein: recombinant; tags: N-terminal GST; dsDNA, one strand shown
T5 sequence: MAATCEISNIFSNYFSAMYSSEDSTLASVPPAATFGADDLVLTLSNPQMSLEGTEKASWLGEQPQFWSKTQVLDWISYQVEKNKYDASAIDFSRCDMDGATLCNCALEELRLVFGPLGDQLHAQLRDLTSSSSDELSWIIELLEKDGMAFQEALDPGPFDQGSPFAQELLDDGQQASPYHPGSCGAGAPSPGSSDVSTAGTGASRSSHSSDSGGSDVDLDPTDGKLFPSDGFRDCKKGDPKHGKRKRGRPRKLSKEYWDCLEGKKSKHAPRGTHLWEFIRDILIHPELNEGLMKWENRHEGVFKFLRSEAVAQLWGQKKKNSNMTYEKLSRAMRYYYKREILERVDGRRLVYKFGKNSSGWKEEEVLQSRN
Summary of the method: as §1

CRX = CRX (Homo sapiens, UniProt O43186 1-299); details: protein: recombinant; tags: N-terminal GST; dsDNA, one strand shown
Summary of the method: as §1

ETV1 = ETV1 (Homo sapiens, UniProt P50549 1-477); details: protein: recombinant; tags: N-terminal GST; dsDNA, one strand shown
Summary of the method: as §1

ERF = biological target: T6, ERF (Homo sapiens, UniProt P50548 1-548); details: protein: recombinant; tags: N-terminal GST; dsDNA, one strand shown
T6 sequence: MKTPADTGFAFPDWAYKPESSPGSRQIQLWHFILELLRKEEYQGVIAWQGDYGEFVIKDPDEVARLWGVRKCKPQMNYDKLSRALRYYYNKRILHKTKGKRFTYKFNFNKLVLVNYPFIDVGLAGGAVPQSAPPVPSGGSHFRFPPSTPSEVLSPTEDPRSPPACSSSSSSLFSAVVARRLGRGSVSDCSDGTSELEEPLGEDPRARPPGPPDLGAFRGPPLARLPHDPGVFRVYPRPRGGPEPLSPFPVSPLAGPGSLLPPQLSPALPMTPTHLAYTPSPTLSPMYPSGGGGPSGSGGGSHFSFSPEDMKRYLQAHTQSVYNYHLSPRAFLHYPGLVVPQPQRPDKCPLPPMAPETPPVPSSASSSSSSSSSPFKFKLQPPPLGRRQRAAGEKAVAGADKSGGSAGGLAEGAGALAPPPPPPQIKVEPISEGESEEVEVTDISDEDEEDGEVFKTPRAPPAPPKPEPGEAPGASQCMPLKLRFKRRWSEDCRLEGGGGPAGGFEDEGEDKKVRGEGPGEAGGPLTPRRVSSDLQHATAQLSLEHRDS
Summary of the method: as §1

ETV3L = biological target: T7, ETV3L (Homo sapiens, UniProt Q6ZN32 1-361); details: protein: recombinant; tags: N-terminal GST; dsDNA, one strand shown
T7 sequence: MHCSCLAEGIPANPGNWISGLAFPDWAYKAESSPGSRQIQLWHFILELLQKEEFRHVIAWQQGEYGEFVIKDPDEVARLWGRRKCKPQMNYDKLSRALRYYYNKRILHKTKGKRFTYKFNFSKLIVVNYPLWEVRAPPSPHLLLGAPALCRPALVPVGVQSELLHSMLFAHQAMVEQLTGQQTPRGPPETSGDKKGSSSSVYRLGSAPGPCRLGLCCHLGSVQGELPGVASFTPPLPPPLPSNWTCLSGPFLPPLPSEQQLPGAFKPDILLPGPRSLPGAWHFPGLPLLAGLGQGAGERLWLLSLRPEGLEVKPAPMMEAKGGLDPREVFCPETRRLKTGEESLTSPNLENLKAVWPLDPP
Summary of the method: as §1

ETS2 = biological target: T8, ETS2 (Homo sapiens, UniProt P15036 1-469); details: protein: recombinant; tags: N-terminal GST; dsDNA, one strand shown
T8 sequence: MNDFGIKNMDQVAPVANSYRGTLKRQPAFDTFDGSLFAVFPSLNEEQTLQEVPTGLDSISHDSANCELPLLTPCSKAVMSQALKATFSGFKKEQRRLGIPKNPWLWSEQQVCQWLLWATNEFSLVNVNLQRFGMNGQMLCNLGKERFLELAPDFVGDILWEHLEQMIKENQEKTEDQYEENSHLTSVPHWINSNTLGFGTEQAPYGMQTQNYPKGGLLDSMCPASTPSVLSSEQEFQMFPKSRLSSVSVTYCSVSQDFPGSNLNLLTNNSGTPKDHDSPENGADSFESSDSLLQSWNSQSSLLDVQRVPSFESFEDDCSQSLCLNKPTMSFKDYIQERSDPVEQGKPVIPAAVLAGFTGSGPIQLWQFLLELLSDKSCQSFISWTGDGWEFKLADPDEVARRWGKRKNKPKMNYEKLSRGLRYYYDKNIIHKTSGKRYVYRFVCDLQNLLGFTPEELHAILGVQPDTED
Summary of the method: as §1

SPDEF = biological target: T9, SPDEF (Homo sapiens, UniProt O95238 1-335); details: protein: recombinant; tags: N-terminal GST; dsDNA, one strand shown
T9 sequence: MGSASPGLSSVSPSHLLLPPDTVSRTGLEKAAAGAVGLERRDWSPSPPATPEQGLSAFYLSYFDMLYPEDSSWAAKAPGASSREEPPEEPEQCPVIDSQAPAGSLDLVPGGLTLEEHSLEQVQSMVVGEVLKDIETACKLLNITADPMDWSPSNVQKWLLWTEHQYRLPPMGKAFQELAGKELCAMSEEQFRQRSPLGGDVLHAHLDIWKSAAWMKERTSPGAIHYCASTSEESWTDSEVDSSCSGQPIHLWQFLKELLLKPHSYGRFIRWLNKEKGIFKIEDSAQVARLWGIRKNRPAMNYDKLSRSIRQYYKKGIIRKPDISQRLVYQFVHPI
Summary of the method: as §1

ETV7 = biological target: T10, ETV7 (Homo sapiens, UniProt Q9Y603 1-341); details: protein: recombinant; tags: N-terminal GST; dsDNA, one strand shown
T10 sequence: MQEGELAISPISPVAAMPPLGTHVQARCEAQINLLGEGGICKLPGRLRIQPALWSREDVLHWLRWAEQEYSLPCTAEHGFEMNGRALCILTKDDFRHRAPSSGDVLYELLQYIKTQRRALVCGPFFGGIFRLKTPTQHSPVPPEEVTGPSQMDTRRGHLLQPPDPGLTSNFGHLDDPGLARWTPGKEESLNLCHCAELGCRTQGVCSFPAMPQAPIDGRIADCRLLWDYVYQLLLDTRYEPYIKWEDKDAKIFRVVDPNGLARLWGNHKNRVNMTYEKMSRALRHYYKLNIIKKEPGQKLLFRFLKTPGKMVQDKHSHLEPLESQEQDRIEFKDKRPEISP
Summary of the method: as §1

ELF5 = biological target: T11, ELF5 (Homo sapiens, UniProt Q9UKW6-2 1-255); details: protein: recombinant; tags: N-terminal GST; dsDNA, one strand shown
T11 sequence: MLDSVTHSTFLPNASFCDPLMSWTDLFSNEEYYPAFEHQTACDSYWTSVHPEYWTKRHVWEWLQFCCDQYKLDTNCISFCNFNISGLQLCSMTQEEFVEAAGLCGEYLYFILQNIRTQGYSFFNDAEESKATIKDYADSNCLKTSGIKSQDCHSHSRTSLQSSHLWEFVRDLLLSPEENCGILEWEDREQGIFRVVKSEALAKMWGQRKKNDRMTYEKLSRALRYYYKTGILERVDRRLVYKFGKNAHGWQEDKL
Summary of the method: as §1

ETV3 = biological target: T12, ETV3 (Homo sapiens, UniProt P41162-2 1-143); details: protein: recombinant; tags: N-terminal GST; dsDNA, one strand shown
T12 sequence: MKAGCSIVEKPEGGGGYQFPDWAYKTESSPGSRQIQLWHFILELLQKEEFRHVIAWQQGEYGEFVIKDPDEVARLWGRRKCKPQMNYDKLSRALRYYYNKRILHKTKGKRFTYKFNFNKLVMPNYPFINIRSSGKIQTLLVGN
Summary of the method: as §1

ETV6 = ETV6 (Homo sapiens, UniProt P41212 1-452); details: protein: recombinant; tags: N-terminal GST; dsDNA, one strand shown
Summary of the method: as §1

ETV6, sequence (P41212 whole entry): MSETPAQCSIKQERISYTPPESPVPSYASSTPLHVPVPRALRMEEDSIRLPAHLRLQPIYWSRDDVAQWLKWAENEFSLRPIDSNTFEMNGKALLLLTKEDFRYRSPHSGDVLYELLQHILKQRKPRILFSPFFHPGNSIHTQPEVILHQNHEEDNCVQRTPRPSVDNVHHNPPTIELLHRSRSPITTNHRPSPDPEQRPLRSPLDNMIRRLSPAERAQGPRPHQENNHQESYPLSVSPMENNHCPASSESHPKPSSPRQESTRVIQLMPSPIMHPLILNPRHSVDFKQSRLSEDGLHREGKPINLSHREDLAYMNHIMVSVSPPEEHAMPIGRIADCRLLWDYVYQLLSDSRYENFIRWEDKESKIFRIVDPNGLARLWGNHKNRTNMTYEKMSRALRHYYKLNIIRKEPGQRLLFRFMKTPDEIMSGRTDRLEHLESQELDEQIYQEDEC
ETV5, sequence (P41161 whole entry): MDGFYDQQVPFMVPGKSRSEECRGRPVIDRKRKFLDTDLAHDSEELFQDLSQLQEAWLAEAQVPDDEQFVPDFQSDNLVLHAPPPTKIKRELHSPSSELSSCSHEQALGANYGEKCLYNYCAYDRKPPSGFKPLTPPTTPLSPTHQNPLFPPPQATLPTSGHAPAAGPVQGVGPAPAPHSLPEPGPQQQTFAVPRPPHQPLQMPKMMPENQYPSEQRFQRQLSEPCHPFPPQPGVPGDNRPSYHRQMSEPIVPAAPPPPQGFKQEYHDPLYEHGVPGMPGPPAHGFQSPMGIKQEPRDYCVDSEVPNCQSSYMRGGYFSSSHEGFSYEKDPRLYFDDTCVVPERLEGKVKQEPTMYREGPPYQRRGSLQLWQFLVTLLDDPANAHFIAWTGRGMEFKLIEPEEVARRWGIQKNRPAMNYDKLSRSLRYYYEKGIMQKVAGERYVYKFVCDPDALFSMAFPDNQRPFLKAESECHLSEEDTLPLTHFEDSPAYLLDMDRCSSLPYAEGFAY
ELF4, sequence (Q99607 whole entry): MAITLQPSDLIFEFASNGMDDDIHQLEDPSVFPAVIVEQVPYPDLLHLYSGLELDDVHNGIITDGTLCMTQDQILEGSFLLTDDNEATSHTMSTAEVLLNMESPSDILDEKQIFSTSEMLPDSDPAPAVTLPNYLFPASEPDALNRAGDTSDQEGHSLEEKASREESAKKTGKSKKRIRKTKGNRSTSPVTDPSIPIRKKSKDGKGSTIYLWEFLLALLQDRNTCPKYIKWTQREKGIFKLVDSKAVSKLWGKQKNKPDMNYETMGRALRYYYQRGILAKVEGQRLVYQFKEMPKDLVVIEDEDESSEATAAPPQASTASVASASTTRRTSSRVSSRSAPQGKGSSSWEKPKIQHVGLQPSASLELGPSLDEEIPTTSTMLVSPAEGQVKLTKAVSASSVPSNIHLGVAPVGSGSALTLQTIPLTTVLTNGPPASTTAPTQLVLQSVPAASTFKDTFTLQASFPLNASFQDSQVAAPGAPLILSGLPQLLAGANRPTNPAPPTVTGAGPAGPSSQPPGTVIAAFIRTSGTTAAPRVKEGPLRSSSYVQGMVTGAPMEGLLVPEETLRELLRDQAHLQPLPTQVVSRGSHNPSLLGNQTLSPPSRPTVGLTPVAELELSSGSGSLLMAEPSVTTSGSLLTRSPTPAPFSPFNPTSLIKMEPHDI
CRX, sequence (O43186 whole entry): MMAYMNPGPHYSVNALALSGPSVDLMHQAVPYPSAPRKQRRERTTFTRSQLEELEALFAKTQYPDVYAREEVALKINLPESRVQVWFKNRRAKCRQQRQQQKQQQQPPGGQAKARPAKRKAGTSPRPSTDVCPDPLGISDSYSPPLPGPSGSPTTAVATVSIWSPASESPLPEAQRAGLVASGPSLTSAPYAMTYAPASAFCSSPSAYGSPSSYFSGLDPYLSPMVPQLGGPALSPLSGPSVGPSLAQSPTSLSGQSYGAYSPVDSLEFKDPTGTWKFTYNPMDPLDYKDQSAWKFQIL
HSF1, sequence (Q00613 whole entry): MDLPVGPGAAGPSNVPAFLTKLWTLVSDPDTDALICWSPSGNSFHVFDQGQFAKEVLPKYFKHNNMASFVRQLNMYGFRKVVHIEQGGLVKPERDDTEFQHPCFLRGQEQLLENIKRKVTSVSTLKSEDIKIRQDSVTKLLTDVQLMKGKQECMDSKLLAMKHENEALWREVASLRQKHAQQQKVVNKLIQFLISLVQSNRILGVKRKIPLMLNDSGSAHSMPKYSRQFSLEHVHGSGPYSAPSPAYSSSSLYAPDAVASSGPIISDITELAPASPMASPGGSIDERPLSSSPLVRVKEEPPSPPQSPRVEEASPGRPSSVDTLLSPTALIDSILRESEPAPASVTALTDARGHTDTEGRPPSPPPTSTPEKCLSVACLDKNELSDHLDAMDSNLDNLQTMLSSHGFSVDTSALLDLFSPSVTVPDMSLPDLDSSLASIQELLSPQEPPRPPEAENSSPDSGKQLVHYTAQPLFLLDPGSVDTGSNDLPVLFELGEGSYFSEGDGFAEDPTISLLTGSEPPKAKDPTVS
ETV1, sequence (P50549 whole entry): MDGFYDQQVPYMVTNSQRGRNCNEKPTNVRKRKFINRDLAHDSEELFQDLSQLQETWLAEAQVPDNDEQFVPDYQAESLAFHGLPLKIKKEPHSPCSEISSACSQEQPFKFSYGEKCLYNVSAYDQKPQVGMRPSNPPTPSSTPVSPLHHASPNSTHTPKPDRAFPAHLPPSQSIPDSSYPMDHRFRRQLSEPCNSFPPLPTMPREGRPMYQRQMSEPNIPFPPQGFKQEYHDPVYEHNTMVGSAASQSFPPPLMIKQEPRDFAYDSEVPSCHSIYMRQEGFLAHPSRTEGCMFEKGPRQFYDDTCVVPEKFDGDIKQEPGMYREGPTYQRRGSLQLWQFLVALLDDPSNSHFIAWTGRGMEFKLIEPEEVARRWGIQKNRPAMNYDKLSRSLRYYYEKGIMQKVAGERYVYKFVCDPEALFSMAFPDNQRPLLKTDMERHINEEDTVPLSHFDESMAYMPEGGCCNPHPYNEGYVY

## GCTAAT
FEV
  binding signal: 1.18 fold enrichment (6-mer frequency, TF over GST control)
ETV5
  binding signal: 1.11 fold enrichment (6-mer frequency, TF over GST control)
HSF1
  binding signal: 1.72 fold enrichment (6-mer frequency, TF over GST control)
SPIC
  binding signal: 1.23 fold enrichment (6-mer frequency, TF over GST control)
ELF4
  binding signal: 1.27 fold enrichment (6-mer frequency, TF over GST control)
ELK4
  binding signal: 1.22 fold enrichment (6-mer frequency, TF over GST control)
ETV2
  binding signal: 1.24 fold enrichment (6-mer frequency, TF over GST control)
ELF3
  binding signal: 1.22 fold enrichment (6-mer frequency, TF over GST control)
CRX
  binding signal: 2.56 fold enrichment (6-mer frequency, TF over GST control)
ETV1
  binding signal: 1.14 fold enrichment (6-mer frequency, TF over GST control)
ERF
  binding signal: 1.23 fold enrichment (6-mer frequency, TF over GST control)
ETV3L
  binding signal: 1.13 fold enrichment (6-mer frequency, TF over GST control)
ETS2
  binding signal: 1.24 fold enrichment (6-mer frequency, TF over GST control)
SPDEF
  binding signal: 1.03 fold enrichment (6-mer frequency, TF over GST control)
ETV7
  binding signal: 1.23 fold enrichment (6-mer frequency, TF over GST control)
ELF5
  binding signal: 1.07 fold enrichment (6-mer frequency, TF over GST control)
ETV3
  binding signal: 1.2 fold enrichment (6-mer frequency, TF over GST control)
ETV6
  binding signal: 1.17 fold enrichment (6-mer frequency, TF over GST control)
